Experimental findings from the supplement of paper PMC11732987, “Enantioselective OTUD7B fragment discovery through chemoproteomics screening and high-throughput optimisation” (Communications Chemistry, 2025) are described below.

Assay in all cases: log2 ratio of Biotin-Ahx-Ub-VS probe labelling (fragment/DMSO); higher = less target engagement (more negative = stronger competition), active = hit call of the paper (q ≤ 0.05, log2 ratio ≤ -1)
Common to all, as to conditions: compound concentration: 200 uM; treatment time: 3 h

One assay concerns the target T1, OTUD6B (UniProt Q8N6M0).
T1 sequence (whole entry): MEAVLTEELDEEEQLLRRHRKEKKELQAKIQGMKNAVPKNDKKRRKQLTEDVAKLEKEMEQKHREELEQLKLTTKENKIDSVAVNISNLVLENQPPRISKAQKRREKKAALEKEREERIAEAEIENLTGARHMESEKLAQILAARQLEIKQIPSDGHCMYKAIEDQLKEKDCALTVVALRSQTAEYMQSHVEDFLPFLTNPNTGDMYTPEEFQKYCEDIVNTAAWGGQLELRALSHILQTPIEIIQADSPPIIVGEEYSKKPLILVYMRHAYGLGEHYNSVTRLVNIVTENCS
Summed up: (§1)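 Triplicate samples of HEK293T lysate, 495 µg each, received fragment at 200 µM or vehicle for 3 h, followed by Biotin-Ahx-Ub-VS (0.5 µM final) for 1 h. After NeutrAvidin enrichment of labelled DUBs and LysC/trypsin digestion, peptides were run by diaPASEF LC-MS/MS. The values are average log2 fragment/vehicle ratios from global-median-normalised Spectronaut label-free quantities, tested by unpaired t-test on proteins having ≥2 unique peptides.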

A further assay concerns the target T2, OTUD7B (UniProt Q6GQQ9).
T2 sequence (whole entry): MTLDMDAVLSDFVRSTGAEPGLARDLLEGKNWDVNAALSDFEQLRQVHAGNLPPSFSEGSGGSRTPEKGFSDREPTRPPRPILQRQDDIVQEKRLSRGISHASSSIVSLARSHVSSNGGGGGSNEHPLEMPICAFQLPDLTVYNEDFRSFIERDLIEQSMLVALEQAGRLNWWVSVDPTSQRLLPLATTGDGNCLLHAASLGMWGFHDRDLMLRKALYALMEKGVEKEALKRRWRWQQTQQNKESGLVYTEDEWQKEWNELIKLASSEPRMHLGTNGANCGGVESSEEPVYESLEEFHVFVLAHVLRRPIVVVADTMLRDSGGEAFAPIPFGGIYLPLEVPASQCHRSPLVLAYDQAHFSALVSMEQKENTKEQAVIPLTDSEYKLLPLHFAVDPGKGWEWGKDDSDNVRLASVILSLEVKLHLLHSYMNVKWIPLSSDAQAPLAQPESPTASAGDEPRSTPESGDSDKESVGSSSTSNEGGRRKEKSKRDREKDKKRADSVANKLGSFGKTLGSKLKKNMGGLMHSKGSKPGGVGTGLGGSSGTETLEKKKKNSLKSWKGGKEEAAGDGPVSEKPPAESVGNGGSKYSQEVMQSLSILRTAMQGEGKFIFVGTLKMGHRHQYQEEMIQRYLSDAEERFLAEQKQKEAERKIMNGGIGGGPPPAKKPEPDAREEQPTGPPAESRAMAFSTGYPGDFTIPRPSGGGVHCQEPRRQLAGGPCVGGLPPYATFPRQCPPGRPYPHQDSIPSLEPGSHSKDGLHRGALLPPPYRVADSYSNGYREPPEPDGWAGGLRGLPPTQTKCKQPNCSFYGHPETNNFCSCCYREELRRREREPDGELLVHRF
Summed up:
as §1

Another assay concerns the target PRPF8 (UniProt Q6P2Q9). Summed up: as §1
The target of a further assay is T3, PSMD7 (UniProt P51665).
T3 sequence (whole entry): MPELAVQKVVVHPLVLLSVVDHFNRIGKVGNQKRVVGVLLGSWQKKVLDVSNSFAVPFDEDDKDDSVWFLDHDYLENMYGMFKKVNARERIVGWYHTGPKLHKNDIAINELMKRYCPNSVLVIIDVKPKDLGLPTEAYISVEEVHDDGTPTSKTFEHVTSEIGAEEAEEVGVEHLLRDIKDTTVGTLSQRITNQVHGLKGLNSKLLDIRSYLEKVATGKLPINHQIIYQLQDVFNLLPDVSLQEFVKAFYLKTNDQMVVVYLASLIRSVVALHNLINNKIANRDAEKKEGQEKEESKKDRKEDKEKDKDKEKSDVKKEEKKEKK
Summed up:
as §1

In the next assay the target is UCHL1 (UniProt P09936). Summed up: as §1
Another assay has as its target T4, UCHL3 (UniProt P15374).
T4 sequence (whole entry): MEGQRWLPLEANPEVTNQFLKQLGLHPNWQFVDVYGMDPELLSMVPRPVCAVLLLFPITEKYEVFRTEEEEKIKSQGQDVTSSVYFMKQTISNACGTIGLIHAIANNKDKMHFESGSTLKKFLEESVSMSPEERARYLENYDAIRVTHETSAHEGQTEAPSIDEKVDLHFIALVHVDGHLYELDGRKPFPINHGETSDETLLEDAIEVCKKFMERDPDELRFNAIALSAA
Summed up:
as §1

The target of another assay is T5, UCHL5 (UniProt Q9Y5K5).
T5 sequence (whole entry): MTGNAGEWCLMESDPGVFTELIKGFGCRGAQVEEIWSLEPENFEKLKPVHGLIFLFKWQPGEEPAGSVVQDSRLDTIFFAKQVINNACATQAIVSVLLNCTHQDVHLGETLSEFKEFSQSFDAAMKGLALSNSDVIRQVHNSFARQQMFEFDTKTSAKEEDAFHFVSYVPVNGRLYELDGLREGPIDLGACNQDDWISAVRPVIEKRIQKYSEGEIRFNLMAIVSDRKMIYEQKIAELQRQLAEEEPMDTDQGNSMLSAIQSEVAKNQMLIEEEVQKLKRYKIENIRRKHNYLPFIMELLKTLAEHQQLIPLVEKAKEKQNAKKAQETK
Summed up: as §1

The next assay deals with USP10 (UniProt Q14694). Summed up:
as §1

The target of another assay is T6, USP15 (UniProt Q9Y4E8).
T6 sequence (whole entry): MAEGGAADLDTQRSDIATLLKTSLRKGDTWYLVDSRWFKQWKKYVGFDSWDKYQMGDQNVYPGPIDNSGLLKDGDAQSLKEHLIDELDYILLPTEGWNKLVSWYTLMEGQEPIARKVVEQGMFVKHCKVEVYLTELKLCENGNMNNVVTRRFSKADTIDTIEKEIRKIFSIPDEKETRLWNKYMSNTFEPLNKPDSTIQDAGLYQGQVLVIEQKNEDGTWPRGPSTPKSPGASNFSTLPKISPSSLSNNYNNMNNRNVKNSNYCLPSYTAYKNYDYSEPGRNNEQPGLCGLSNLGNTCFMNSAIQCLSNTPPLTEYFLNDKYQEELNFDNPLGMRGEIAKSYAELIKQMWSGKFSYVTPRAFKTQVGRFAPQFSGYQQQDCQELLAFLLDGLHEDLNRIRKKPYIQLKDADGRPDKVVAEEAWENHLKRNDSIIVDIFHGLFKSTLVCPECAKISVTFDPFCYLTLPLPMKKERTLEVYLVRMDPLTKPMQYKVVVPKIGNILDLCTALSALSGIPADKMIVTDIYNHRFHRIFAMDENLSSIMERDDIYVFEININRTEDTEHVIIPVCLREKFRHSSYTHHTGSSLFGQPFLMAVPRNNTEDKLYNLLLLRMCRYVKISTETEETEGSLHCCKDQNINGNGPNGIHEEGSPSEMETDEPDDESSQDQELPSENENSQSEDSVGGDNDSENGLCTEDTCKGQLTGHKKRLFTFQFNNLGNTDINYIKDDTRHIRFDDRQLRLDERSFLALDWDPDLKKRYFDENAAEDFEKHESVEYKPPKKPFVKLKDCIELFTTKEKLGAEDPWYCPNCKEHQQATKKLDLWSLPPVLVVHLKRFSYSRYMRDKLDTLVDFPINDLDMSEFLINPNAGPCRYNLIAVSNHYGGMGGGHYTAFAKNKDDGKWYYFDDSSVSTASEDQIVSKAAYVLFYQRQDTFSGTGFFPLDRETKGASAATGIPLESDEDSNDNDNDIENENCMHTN
Summed up:
as §1

For the next assay, the target named is USP16 (UniProt Q9Y5T5). Summed up:
as §1

Unmarked numbers belong to inactive results.

Sequence of USP10 (Q14694 whole entry): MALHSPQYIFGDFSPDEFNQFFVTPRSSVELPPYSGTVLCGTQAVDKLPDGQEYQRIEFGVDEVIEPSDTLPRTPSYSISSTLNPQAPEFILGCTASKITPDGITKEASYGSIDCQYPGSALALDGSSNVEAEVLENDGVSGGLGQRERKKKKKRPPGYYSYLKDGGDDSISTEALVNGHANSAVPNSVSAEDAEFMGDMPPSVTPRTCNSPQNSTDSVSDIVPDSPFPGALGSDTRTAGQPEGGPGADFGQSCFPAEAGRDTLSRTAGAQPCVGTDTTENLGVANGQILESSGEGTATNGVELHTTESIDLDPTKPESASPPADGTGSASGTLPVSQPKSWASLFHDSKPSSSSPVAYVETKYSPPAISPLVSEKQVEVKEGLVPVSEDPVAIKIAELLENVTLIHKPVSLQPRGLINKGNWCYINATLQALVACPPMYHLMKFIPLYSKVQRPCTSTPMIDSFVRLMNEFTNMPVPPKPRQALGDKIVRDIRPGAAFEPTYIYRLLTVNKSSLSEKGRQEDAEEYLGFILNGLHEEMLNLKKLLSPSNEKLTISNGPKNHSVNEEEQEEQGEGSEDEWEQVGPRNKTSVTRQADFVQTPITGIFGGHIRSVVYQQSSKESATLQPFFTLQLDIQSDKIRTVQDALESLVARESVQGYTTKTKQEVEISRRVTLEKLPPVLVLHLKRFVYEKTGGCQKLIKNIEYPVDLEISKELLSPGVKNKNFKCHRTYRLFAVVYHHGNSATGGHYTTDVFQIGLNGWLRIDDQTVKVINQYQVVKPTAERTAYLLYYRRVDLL
Sequence of UCHL1 (P09936 whole entry, looked up): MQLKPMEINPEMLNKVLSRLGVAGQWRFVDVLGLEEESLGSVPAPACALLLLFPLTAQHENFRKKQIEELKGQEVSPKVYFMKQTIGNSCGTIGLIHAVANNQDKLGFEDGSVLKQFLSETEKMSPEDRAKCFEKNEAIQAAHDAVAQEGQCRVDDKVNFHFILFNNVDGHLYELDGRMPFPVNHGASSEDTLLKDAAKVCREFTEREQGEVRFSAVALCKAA
Sequence of USP16 (Q9Y5T5 whole entry, looked up): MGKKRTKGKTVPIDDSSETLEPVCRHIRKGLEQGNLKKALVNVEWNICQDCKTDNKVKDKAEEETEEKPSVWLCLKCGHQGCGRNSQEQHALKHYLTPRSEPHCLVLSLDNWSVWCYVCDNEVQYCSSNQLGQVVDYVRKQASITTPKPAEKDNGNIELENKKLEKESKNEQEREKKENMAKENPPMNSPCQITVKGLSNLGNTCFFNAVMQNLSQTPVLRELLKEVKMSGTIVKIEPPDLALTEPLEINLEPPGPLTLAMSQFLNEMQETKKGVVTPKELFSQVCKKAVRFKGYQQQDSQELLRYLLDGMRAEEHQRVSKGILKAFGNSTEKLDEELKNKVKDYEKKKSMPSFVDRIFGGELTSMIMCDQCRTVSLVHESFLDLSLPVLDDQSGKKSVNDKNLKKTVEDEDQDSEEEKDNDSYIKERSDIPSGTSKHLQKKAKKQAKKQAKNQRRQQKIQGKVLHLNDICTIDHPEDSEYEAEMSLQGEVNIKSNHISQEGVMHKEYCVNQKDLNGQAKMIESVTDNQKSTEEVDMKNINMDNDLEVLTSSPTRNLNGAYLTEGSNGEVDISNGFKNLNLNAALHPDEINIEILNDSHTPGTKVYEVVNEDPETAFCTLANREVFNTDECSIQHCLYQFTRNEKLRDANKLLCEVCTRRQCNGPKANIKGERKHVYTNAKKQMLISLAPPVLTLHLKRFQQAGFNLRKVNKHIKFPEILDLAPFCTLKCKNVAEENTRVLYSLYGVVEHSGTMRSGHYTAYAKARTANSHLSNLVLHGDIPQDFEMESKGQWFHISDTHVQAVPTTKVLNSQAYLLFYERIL

In the case of `Cc1conc1C1CN(C(=O)CCl)C1`, the “log2 ratio of Biotin-Ahx-Ub-VS probe labelling” value (“log2 ratio” below) with OTUD6B was -0.688; with OTUD7B it was -1.6 (active); with PRPF8, -0.125; with PSMD7, -0.499; with UCHL1, -2.04 (active); in the assay with UCHL3, -0.637. For the same compound, the “log2 ratio” value with UCHL5 was -0.912; with USP10 it was -0.254; with USP15, -1.15 (active); in the assay with USP16 it was -0.0913.
`CN(C)S(=O)(=O)c1ccccc1CNC(=O)CCl`: the “log2 ratio” value with OTUD6B is -0.265; with OTUD7B, -0.0445; in the assay with PRPF8, -0.0375; with PSMD7, -0.18; with UCHL1 it was -1.18 (active); with UCHL3, 0.0942. The “log2 ratio” value was -0.199 in the assay with UCHL5, -0.156 with USP10, -0.0655 in the assay with USP15 and 0.14 in the assay with USP16.
`N#Cc1ccc(Cl)cc1NC(=O)CCl`: the “log2 ratio” value in the assay with OTUD6B was -0.0498; in the assay with OTUD7B it was -1.73 (active); with PRPF8 it was 0.00848; in the assay with PSMD7, -0.0625; with UCHL1, -1.01 (active); with UCHL3, 0.385. In addition, the “log2 ratio” value with UCHL5 was 0.0193; with USP10, -0.153; with USP15, -0.0346; in the assay with USP16 it was -0.655.
In the case of `CCC(NC(=O)CCl)c1ccc(Cl)cc1` (stereo not given), the “log2 ratio” value in the assay with OTUD6B is 0.0691; with OTUD7B, -1.12 (active); with PRPF8, 0.164; with PSMD7, -0.0211; with UCHL1 it was -1.12 (active); in the assay with UCHL3 it was 0.495. Also, the “log2 ratio” value with UCHL5 is -0.175; with USP10, -0.0683; with USP15 it was -0.0837; with USP16, -0.0971.
On to `O=C(CCl)N(Cc1ccsc1)C1CC1`, for which the “log2 ratio” value with OTUD6B was 0.0351; with OTUD7B, -0.317; in the assay with PRPF8 it was -0.0299; with PSMD7, -0.114; with UCHL1, -0.773; with UCHL3 it was 0.415. For the same compound, the “log2 ratio” value with UCHL5 was -0.238; in the assay with USP10 it was -0.125; in the assay with USP15, 0.02; with USP16, 0.463.
In the case of `COCC1C=CCCN1C(=O)CCl` (stereo not given), the “log2 ratio” value in the assay with OTUD6B is -0.121; with OTUD7B it was -0.466; with PRPF8 it was -0.181; with PSMD7, -0.134; with UCHL1, -1.94 (active); with UCHL3, -0.0426. Moreover, the “log2 ratio” value with UCHL5 is -0.167; with USP10 it was -0.0693; with USP15, -0.145; in the assay with USP16 it was -0.0544.
Turning to `Cc1noc(C)c1CNC(=O)CCl`, the “log2 ratio” value is -0.543 in the assay with OTUD6B; -1.46 (active) in the assay with OTUD7B; -0.184 with PRPF8; -0.529 in the assay with PSMD7; -2.12 (active) with UCHL1; -0.701 with UCHL3. Moreover, the “log2 ratio” value in the assay with UCHL5 was -0.89; with USP10, -0.261; with USP15, -0.867; in the assay with USP16, -0.591.
